Source: PubChem BioAssay (EPA / NIEHS)
The source made the active and inactive calls. Rule for the calls: active = hit-call score of the fitted dose curve at least 0.9, where 1 is the maximum; inactive = score below 0.9.

Assays:
[1] = read-out: TIMP metallopeptidase inhibitor 2 (TIMP2), TIMP2 (gene 7077); experiment: BSK_KF3CT_TIMP2: BioMAP Diversity Plus: KF3CT Assay for TIMP metallopeptidase inhibitor 2 (TIMP2) Biomarker Activity (AID 2283071); details: primary human keratinocytes with fibroblasts; actives raise or lower the signal
How it was run: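 Keratinocyte–fibroblast co-culture, 24 h exposure; TIMP-2 ELISA, DMSO-normalised bidirectional fit. Parallel SRB (0.1%, TCA-fixed, 560 nm) total-protein staining gauges cytotoxicity.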

[2] = read-out: Transforming growth factor beta 1 (TGFb1), TGFB1 (gene 7040); experiment: BSK_KF3CT_TGFb1: BioMAP Diversity Plus: KF3CT Assay for Transforming growth factor beta 1 (TGFb1) Biomarker Activity (AID 2283072); details: primary human keratinocytes with fibroblasts; actives raise or lower the signal
How it was run: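 Signal changes in either direction, relative to DMSO, define activity here. TGF-b1 is read by ELISA from a human keratinocyte-fibroblast co-culture 24 h post-dose.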

[3] = read-out: C-C motif chemokine 2 (Homo sapiens) (UniProt P13500); experiment: BSK_KF3CT_MCP1: BioMAP Diversity Plus: KF3CT Assay for Monocyte Chemoattractant Protein 1 (MCP1/CCL2) Biomarker Activity (AID 2283073); details: primary human keratinocytes with fibroblasts; actives raise or lower the signal
How it was run: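 ELISA readout of MCP-1 after 24 h chemical dosing of a human skin primary co-culture of keratinocytes and foreskin fibroblasts. Activity was fitted in both directions against DMSO.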

[4] = read-out: Matrix Metallopeptidase 9 (MMP9), MMP9 (gene 4318); experiment: BSK_KF3CT_MMP9: BioMAP Diversity Plus: KF3CT Assay for Matrix Metallopeptidase 9 (MMP9) Biomarker Activity (AID 2283074); details: primary human keratinocytes with fibroblasts; actives raise or lower the signal;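 for AC50: MMP9 protein level quantified by ELISA in the co-culture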
How it was run: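 Human keratinocyte/foreskin fibroblast co-culture; compound added; 24 h; MMP-9 by ELISA; bidirectional fit vs DMSO baseline.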

[5] = read-out: urokinase plasminogen activator (uPA), PLAU (gene 5328); experiment: BSK_KF3CT_uPA: BioMAP Diversity Plus: KF3CT Assay for urokinase plasminogen activator (uPA) Biomarker Activity (AID 2283075); details: primary human keratinocytes with fibroblasts; actives raise or lower the signal
How it was run: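 ELISA readout of uPA, analyzed for signal gain or loss relative to DMSO, from a human primary keratinocyte–foreskin fibroblast co-culture measured 24 h after chemical treatment.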

CD40, CD40 (gene 958) [6] = experiment: BSK_LPS_CD40: BioMAP Diversity Plus: LPS Assay for CD40 Biomarker Activity (AID 2283076); details: primary human HUVEC with PBMC; actives raise or lower the signal
How it was run: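 Cells were dosed, incubated 24 h, then assayed for CD40 by ELISA. Gain or loss of signal was analysed relative to DMSO controls. The culture paired human umbilical vein endothelium with peripheral blood mononuclear cells.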

[7] = read-out: E-selectin (Homo sapiens) (UniProt P16581); experiment: BSK_LPS_Eselectin: BioMAP Diversity Plus: LPS Assay for Eselectin Biomarker Activity (AID 2283077); details: primary human HUVEC with PBMC; actives raise or lower the signal
How it was run: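 Primary human vascular co-culture (endothelium plus PBMC) was dosed with chemical, then E-selectin quantified by ELISA at 24 h. Endpoint values derive from bidirectional curve fitting relative to DMSO.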

[8] = read-out: Interleukin-8 (IL8), CXCL8 (gene 3576); experiment: BSK_LPS_IL8: BioMAP Diversity Plus: LPS Assay for Interleukin-8 (IL8) Biomarker Activity (AID 2283078); details: primary human HUVEC with PBMC; actives raise or lower the signal
How it was run: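 Readout is IL-8 by ELISA, taken 24 h after compounds were added to LPS-stimulated endothelial/PBMC co-cultures. Both increases and decreases relative to DMSO control were scored through bidirectional fitting.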

[9] = BSK_LPS_SRB: Viability Assessment in the BioMAP Diversity Plus: LPS Assay (AID 2283079); details: primary human HUVEC with PBMC;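 note: total protein by sulforhodamine B absorbance as a cytotoxicity measure; measured one day after compound addition; fitted in both directions against DMSO so loss or gain of signal counts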
How it was run: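 Readout is SRB absorbance at 560 nm (0.1% stain, TCA-fixed parallel cultures) as a total-protein cytotoxicity measure. Cells: primary human umbilical vein endothelium plus peripheral blood mononuclear cells, 24 h after chemical exposure; DMSO served as baseline.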

[10] = read-out: Monocyte Chemoattractant Protein-1 (MCP1), CCL2 (gene 6347); experiment: BSK_LPS_MCP1: BioMAP Diversity Plus: LPS Assay for Monocyte Chemoattractant Protein-1 (MCP1) Biomarker Activity (AID 2283081); details: primary human HUVEC with PBMC; actives raise or lower the signal
How it was run: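 Human endothelial–PBMC co-cultures were dosed with chemical, then LPS-driven MCP-1 levels were quantified by ELISA at 24 h. Activity in either direction was fitted versus DMSO negative control.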

[11] = read-out: Macrophage colony-stimulating factor (MCSF), CSF1 (gene 1435); experiment: BSK_LPS_MCSF: BioMAP Diversity Plus: LPS Assay for Macrophage colony-stimulating factor (MCSF) Biomarker Activity (AID 2283083); details: primary human HUVEC with PBMC; actives raise or lower the signal
How it was run: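 ELISA readout of M-CSF after 24 h compound exposure in a human endothelial/PBMC co-culture. Activity, in either direction, is fitted relative to DMSO vehicle.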

[12] = read-out: Tissue Factor, F3 (gene 2152); experiment: BSK_LPS_TissueFactor: BioMAP Diversity Plus: LPS Assay for Tissue Factor Biomarker Activity (AID 2283084); details: primary human HUVEC with PBMC; actives raise or lower the signal
How it was run: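 ELISA signal for cell-surface Tissue Factor (CD142) was read 24 h after compound dosing of an LPS-stimulated human endothelial–PBMC primary co-culture. Gain or loss of signal was scored relative to DMSO.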

[13] = read-out: Tumor necrosis factor (Homo sapiens) (UniProt P01375); experiment: BSK_LPS_TNFa: BioMAP Diversity Plus: LPS Assay for Tumour Necrosis Factor alpha (TNFa) Biomarker Activity (AID 2283085); details: primary human HUVEC with PBMC; actives raise or lower the signal
How it was run: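 Primary human vascular co-culture of HUVEC and PBMC; TNFa ELISA 24 h after treatment, analysed as increase or decrease relative to DMSO control.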

[14] = read-out: Vascular cell adhesion molecule 1 (VCAM1), VCAM1 (gene 7412); experiment: BSK_LPS_VCAM1: BioMAP Diversity Plus: LPS Assay for Vascular cell adhesion molecule 1 (VCAM1) Biomarker Activity (AID 2283086); details: primary human HUVEC with PBMC; actives raise or lower the signal
How it was run: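 Primary human vascular co-culture (umbilical vein endothelium plus PBMC) stimulated with LPS received chemical; 24 h later VCAM-1 was read by ELISA. Overt cytotoxicity was assessed by sulforhodamine B staining of parallel cultures at the same time point.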

CD38, CD38 (gene 952) = experiment: BSK_SAg_CD38: BioMAP Diversity Plus: SAg Assay for CD38 Biomarker Activity (AID 2283087); details: primary human HUVEC with PBMC; actives raise or lower the signal
How it was run: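 Fluorescence ELISA of cell-surface CD38 served as the read-out, with either increase or decrease fitted against DMSO controls. Cells were a human umbilical vein endothelium plus PBMC co-culture under SEB/TSST-1 stimulation, measured 24 h after dosing.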

CD40, CD40 (gene 958) [15] = experiment: BSK_SAg_CD40: BioMAP Diversity Plus: SAg Assay for CD40 Biomarker Activity (AID 2283088); details: primary human HUVEC with PBMC; actives raise or lower the signal
How it was run: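 Compounds were dosed onto a human primary endothelial–PBMC co-culture, and after 24 h CD40 was quantified by ELISA using a fluorescence signal. Activity in either direction was fitted relative to DMSO.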

CD69, CD69 (gene 969) = experiment: BSK_SAg_CD69: BioMAP Diversity Plus: SAg Assay for CD69 Biomarker Activity (AID 2283089); details: primary human HUVEC with PBMC; actives raise or lower the signal
How it was run: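 HUVEC co-cultured with PBMC were dosed with chemical, and CD69 was measured by ELISA with fluorescence read-out 24 h later. Bidirectional curve fitting used DMSO as negative control and activity baseline.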

[16] = read-out: Monocyte Chemoattractant Protein-1 (MCP1), CCL2 (gene 6347); experiment: BSK_SAg_MCP1: BioMAP Diversity Plus: SAg Assay for Monocyte Chemoattractant Protein-1 (MCP1) Biomarker Activity (AID 2283090); details: primary human HUVEC with PBMC; actives raise or lower the signal
How it was run: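 MCP-1 levels in the endothelial–PBMC SAg co-culture were quantified by ELISA at 24 h post-dosing; both increases and decreases versus DMSO scored. Cytotoxicity monitored by SRB total protein in parallel cultures.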

[17] = read-out: Interleukin-1 alpha (IL1a), IL1A (gene 3552); experiment: BSK_LPS_IL1a: BioMAP Diversity Plus: LPS Assay for Interleukin-1 alpha (IL1a) Biomarker Activity (AID 2283080); details: primary human HUVEC with PBMC; actives raise or lower the signal
How it was run: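 ELISA read-out of IL-1 alpha from a human primary vascular co-culture (endothelium plus PBMC) under LPS, sampled 24 hours post-dosing. Activity was fitted in both directions relative to DMSO controls.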

[18] = BSK_LPS_PGE2: BioMAP Diversity Plus: LPS Assay for Prostaglandin E2 (PGE2) Biomarker Activity (AID 2283082); details: primary human HUVEC with PBMC; actives raise or lower the signal;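 for AC50: secreted prostaglandin E2 measured by ELISA in LPS-stimulated co-culture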
How it was run: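 Endpoint derived from bidirectional curve fitting versus DMSO of ELISA-measured PGE2 in LPS-stimulated human primary vascular co-culture (HUVEC with PBMC) harvested at 24 h.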

Chain of E-selectin (Homo sapiens) (P16581 whole entry, looked up): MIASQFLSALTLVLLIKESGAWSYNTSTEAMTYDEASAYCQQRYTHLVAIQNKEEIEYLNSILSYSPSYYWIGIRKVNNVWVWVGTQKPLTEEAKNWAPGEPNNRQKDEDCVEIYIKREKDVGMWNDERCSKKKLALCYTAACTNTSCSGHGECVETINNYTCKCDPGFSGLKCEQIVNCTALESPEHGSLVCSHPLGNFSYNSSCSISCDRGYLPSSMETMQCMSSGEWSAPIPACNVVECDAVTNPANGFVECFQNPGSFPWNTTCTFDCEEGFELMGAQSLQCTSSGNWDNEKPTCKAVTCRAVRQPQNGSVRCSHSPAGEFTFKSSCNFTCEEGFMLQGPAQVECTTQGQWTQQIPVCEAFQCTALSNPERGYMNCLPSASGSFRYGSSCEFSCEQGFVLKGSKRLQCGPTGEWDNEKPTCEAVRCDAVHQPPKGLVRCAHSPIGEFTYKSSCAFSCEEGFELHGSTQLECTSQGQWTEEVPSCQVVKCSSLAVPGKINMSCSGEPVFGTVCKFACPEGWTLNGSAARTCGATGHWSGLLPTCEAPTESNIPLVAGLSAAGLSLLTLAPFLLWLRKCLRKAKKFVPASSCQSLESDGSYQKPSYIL
Chain of Tumor necrosis factor (Homo sapiens) (P01375 whole entry, looked up): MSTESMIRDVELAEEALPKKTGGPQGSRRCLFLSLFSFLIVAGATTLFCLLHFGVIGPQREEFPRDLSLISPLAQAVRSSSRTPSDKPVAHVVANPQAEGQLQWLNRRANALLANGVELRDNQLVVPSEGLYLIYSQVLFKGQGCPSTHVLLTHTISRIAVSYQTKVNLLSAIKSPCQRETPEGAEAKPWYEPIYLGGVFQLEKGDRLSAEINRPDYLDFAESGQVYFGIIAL

Question: With `ClCCOCCCl` as the compound, how does the outcome [1] read?
Answer: inactive

Question: And the outcome [2]?
Answer: inactive

Question: And the outcome [3]?
Answer: inactive

Question: What about the outcome [4] of the same compound?
Answer: inactive

Question: What about the outcome [5] of the same compound?
Answer: inactive

Question: What about the outcome (CD40, CD40 (gene 958) [6]) of the same compound?
Answer: inactive

Question: And the outcome [7]?
Answer: inactive

Question: What about the outcome [8] of the same compound?
Answer: inactive

Question: What about the outcome [9] of the same compound?
Answer: inactive

Question: And the outcome [10]?
Answer: inactive

Question: And the outcome [11]?
Answer: inactive

Question: And the outcome [12]?
Answer: inactive

Question: What about the outcome [13] of the same compound?
Answer: inactive

Question: What about the outcome [14] of the same compound?
Answer: inactive

Question: What about the outcome (CD38, CD38 (gene 952)) of the same compound?
Answer: inactive

Question: And the outcome (CD40, CD40 (gene 958) [15])?
Answer: inactive

Question: And the outcome (CD69, CD69 (gene 969))?
Answer: inactive

Question: What about the outcome [16] of the same compound?
Answer: inactive

Question: What does the source list for `O=P(OCCCl)(OCCCl)OCCCl`?
Answer: outcome [1]: inactive; outcome [2]: inactive; outcome [3]: inactive; outcome [4]: inactive; outcome (CD40, CD40 (gene 958) [6]): inactive; outcome [7]: inactive; outcome [8]: inactive; outcome [9]: inactive; outcome [17]: inactive; outcome [10]: inactive; outcome [18]: inactive; outcome [11]: inactive; outcome [12]: inactive; outcome [13]: inactive; outcome [14]: inactive; outcome (CD40, CD40 (gene 958) [15]): inactive; outcome (CD69, CD69 (gene 969)): inactive; outcome [16]: inactive

Question: What does the source list for `Nc1ccc(Cc2ccc(N)cc2)cc1`?
Answer: outcome [1]: inactive; outcome [2]: inactive; outcome [3]: inactive; outcome [4]: inactive; outcome [5]: inactive; outcome (CD40, CD40 (gene 958) [6]): inactive; outcome [7]: inactive; outcome [8]: inactive; outcome [9]: inactive; outcome [10]: inactive; AC50 [18]: 8.34 µM (active); outcome [11]: inactive; outcome [12]: inactive; outcome [13]: inactive; outcome [14]: inactive; outcome (CD40, CD40 (gene 958) [15]): inactive; outcome (CD69, CD69 (gene 969)): inactive; outcome [16]: inactive

Question: For `Cc1ccc(N)c(N)c1`, which outcome [1] is on record?
Answer: inactive

Question: And the outcome [2]?
Answer: inactive

Question: What about the outcome [3] of the same compound?
Answer: inactive

Question: And the AC50 [4]?
Answer: 9.74 µM (active)

Question: What about the outcome [5] of the same compound?
Answer: inactive

Question: And the outcome (CD40, CD40 (gene 958) [6])?
Answer: inactive

Question: And the outcome [7]?
Answer: inactive

Question: What about the outcome [8] of the same compound?
Answer: inactive

Question: And the outcome [9]?
Answer: inactive

Question: What about the outcome [10] of the same compound?
Answer: inactive

Question: And the AC50 [11]?
Answer: 11.5 µM (active)

Question: What about the outcome [12] of the same compound?
Answer: inactive

Question: And the outcome [13]?
Answer: inactive

Question: And the AC50 [14]?
Answer: 9.77 µM (active)

Question: What about the AC50 (CD40, CD40 (gene 958) [15]) of the same compound?
Answer: 7.11 µM (active)

Question: What about the outcome (CD69, CD69 (gene 969)) of the same compound?
Answer: inactive

Question: What about the outcome [16] of the same compound?
Answer: inactive
